# Hit rate of the full screen: of about 5,500 compounds, about 2,000 (36%) were called active. About 18% were inconclusive and are not listed. Some of the results follow. Unmarked numbers belong to inactive results. Cut-off read from the data, not from the text of the source: active = normalized growth mostly below about 0.91 (no sharp cut-off); inconclusive = no clear call, values can overlap the other calls; inactive = mostly above about 0.92.
# Experiment: chemical genetic growth profiling, strain panel (AID 1159580);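 note: tested at 20 µM; growth read once vehicle control cultures reached saturation at 30 °C; 1 = growth at the plate median or of vehicle wells; lower values mean less growth of the strain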
# Conditions: S. cerevisiae deletion strains, growth OD
# [1] = locus YDL101C, strain DUN1, stronger effect = lower value
# [2] = locus YHR030C, strain SLT2, stronger effect = lower value
compound,measurement,setting,value
O=C(C=C(O)c1ccc(Br)cc1)C(=O)Nc1ccccc1,normalized growth,"locus YAR019C, strain CDC15, stronger effect = lower value",0.489 (active)
same,normalized growth,"locus YBL105C, strain PKC1, stronger effect = lower value",0.637 (active)
same,normalized growth,"locus YBR135W, strain CKS1, stronger effect = lower value",0.686 (active)
same,normalized growth,"locus YBR136W, strain MEC1, stronger effect = lower value",0.851 (active)
same,normalized growth,"locus YBR160W, strain CDC28, stronger effect = lower value",0.893 (active)
same,normalized growth,"locus YDL017W, strain CDC7, stronger effect = lower value",0.683 (active)
same,normalized growth,"locus YDL028C, strain MPS1, stronger effect = lower value",0.834 (active)
same,normalized growth,[1],0.379 (active)
same,normalized growth,"locus YDL108W, strain KIN28, stronger effect = lower value",0.874 (active)
same,normalized growth,"locus YDL132W, strain cdc53, stronger effect = lower value",0.76 (active)
same,normalized growth,"locus YDL214C, strain PRR2, stronger effect = lower value",0.145 (active)
same,normalized growth,"locus YDR052C, strain DBF4, stronger effect = lower value",0.849 (active)
same,normalized growth,"locus YDR054C, strain cdc34, stronger effect = lower value",0.581 (active)
same,normalized growth,"locus YDR226W, strain ADK1, stronger effect = lower value",0.869 (active)
same,normalized growth,"locus YDR477W, strain SNF1, stronger effect = lower value",0.105 (active)
same,normalized growth,"locus YER123W, strain YCK3, stronger effect = lower value",0.124 (active)
same,normalized growth,"locus YER133W, strain GLC7, stronger effect = lower value",0.229 (active)
same,normalized growth,"locus YFL009W, strain cdc4, stronger effect = lower value",0.7 (active)
same,normalized growth,"locus YFL029C, strain CAK1, stronger effect = lower value",0.439 (active)
same,normalized growth,"locus YFR003C, strain YPI1, stronger effect = lower value",0.718 (active)
same,normalized growth,"locus YFR019W, strain FAB1, stronger effect = lower value",0.128 (active)
same,normalized growth,"locus YFR028C, strain CDC14, stronger effect = lower value",0.448 (active)
same,normalized growth,"locus YGR040W, strain KSS1, stronger effect = lower value",0.109 (active)
same,normalized growth,"locus YGR052W, strain FMP48, stronger effect = lower value",0.132 (active)
same,normalized growth,"locus YGR092W, strain DBF2, stronger effect = lower value",0.104 (active)
same,normalized growth,[2],0.148 (active)
same,normalized growth,"locus YHR079C, strain IRE1, stronger effect = lower value",0.159 (active)
same,normalized growth,"locus YHR082C, strain KSP1, stronger effect = lower value",0.136 (active)
same,normalized growth,"locus YHR205W, strain SCH9, stronger effect = lower value",0.0311 (active)
same,normalized growth,"locus YIL147C, strain SLN1, stronger effect = lower value",0.848 (active)
same,normalized growth,"locus YJL095W, strain BCK1, stronger effect = lower value",0.136 (active)
same,normalized growth,"locus YJL128C, strain PBS2, stronger effect = lower value",0.483 (active)
same,normalized growth,"locus YJL157C, strain FAR1, stronger effect = lower value",0.113 (active)
same,normalized growth,"locus YJR016C, strain ILV3, stronger effect = lower value",0.156 (active)
same,normalized growth,"locus YJR066W, strain TOR1 (second series), stronger effect = lower value",0.115 (active)
same,normalized growth,"locus YJR066W, strain TOR1, stronger effect = lower value",0.122 (active)
same,normalized growth,"locus YKL048C, strain ELM1, stronger effect = lower value",0.136 (active)
same,normalized growth,"locus YKL067W, strain YNK1, stronger effect = lower value",0.127 (active)
same,normalized growth,"locus YKL101W, strain HSL1, stronger effect = lower value",0.103 (active)
same,normalized growth,"locus YKL193C, strain SDS22, stronger effect = lower value",0.761 (active)
same,normalized growth,"locus YKL203C, strain TOR2, stronger effect = lower value",0.142 (active)
same,normalized growth,"locus YLR113W, strain HOG1, stronger effect = lower value",0.145 (active)
same,normalized growth,"locus YLR133W, strain CKI1, stronger effect = lower value",0.127 (active)
same,normalized growth,"locus YLR403W, strain SFP1, stronger effect = lower value",0.00467 (active)
same,normalized growth,"locus YML070W, strain DAK1, stronger effect = lower value",0.129 (active)
same,normalized growth,"locus YMR001C, strain CDC5, stronger effect = lower value",0.449 (active)
same,normalized growth,"locus YMR205C, strain PFK2 (second series), stronger effect = lower value",0.118 (active)
same,normalized growth,"locus YMR277W, strain FCP1, stronger effect = lower value",0.728 (active)
same,normalized growth,"locus YNL006W, strain LST8, stronger effect = lower value",0.158 (active)
same,normalized growth,"locus YNL020C, strain ARK1, stronger effect = lower value",0.109 (active)
same,normalized growth,"locus YNL161W, strain CBK1, stronger effect = lower value",0.77 (active)
same,normalized growth,"locus YNL183C, strain NPR1, stronger effect = lower value",0.131 (active)
same,normalized growth,"locus YNL207W, strain RIO2, stronger effect = lower value",0.824 (active)
same,normalized growth,"locus YNL222W, strain SSU72, stronger effect = lower value",0.786 (active)
same,normalized growth,"locus YNL307C, strain MCK1 (second series), stronger effect = lower value",0.114 (active)
same,normalized growth,"locus YOL078W, strain AVO1, stronger effect = lower value",0.76 (active)
same,normalized growth,"locus YOL136C, strain PFK27, stronger effect = lower value",0.109 (active)
same,normalized growth,"locus YOR061W, strain CKA2, stronger effect = lower value",0.0904 (active)
same,normalized growth,"locus YOR119C, strain RIO1, stronger effect = lower value",0.134 (active)
same,normalized growth,"locus YOR231W, strain MKK1, stronger effect = lower value",0.14 (active)
same,normalized growth,"locus YOR329C, strain SCD5, stronger effect = lower value",0.79 (active)
same,normalized growth,"locus YPL031C, strain PHO85, stronger effect = lower value",0.105 (active)
same,normalized growth,"locus YPL153C, strain RAD53, stronger effect = lower value",0.103 (active)
same,normalized growth,"locus YPL204W, strain HRR25, stronger effect = lower value",0.114 (active)
same,normalized growth,"locus YPL209C, strain IPL1, stronger effect = lower value",0.646 (active)
same,normalized growth,"locus YPL256C, strain CLN2, stronger effect = lower value",0.17 (active)
same,normalized growth,"locus YPR025C, strain CCL1, stronger effect = lower value",0.871 (active)
same,normalized growth,"locus YPR106W, strain ISR1, stronger effect = lower value",0.513 (active)
same,normalized growth,"locus YPR111W, strain DBF20, stronger effect = lower value",0.724 (active)
same,normalized growth,"strain NNK1, stronger effect = lower value",0.106 (active)
same,normalized growth,"strain TSCII, stronger effect = lower value",0.39 (active)
O=C(Nc1ccccc1C(=O)Nc1ccc(Br)cc1)c1ccccc1,normalized growth,"locus YAL013W, strain DEP1, stronger effect = lower value",1.01
same,normalized growth,"locus YBR229C, strain ROT2, stronger effect = lower value",1.02
same,normalized growth,[1],1.05
same,normalized growth,"locus YDR150W, strain NUM1, stronger effect = lower value",1
same,normalized growth,"locus YEL061C, strain CIN8, stronger effect = lower value",0.998
same,normalized growth,"locus YGR078C, strain PAC10, stronger effect = lower value",1.02
same,normalized growth,"locus YGR229C, strain SMI1, stronger effect = lower value",1.03
same,normalized growth,[2],1.03
same,normalized growth,"locus YHR087W, strain rtc3, stronger effect = lower value",1.03
same,normalized growth,"locus YJL187C, strain SWE1, stronger effect = lower value",1.01
same,normalized growth,"locus YJR043C, strain POL32, stronger effect = lower value",1.03
same,normalized growth,"locus YJR075W, strain HOC1, stronger effect = lower value",0.997
same,normalized growth,"locus YKL190W, strain CNB1, stronger effect = lower value",1.03
same,normalized growth,"locus YLR039C, strain RIC1, stronger effect = lower value",1.02
same,normalized growth,"locus YLR058C, strain SHM2 (second series), stronger effect = lower value",1.02
same,normalized growth,"locus YLR085C, strain ARP6, stronger effect = lower value",1
same,normalized growth,"locus YLR262C, strain YPT6, stronger effect = lower value",1.03
same,normalized growth,"locus YML094W, strain GIM5, stronger effect = lower value",1.01
same,normalized growth,"locus YMR219W, strain ESC1, stronger effect = lower value",1.01
same,normalized growth,"locus YMR263W, strain SAP30, stronger effect = lower value",1.03
same,normalized growth,"locus YNL153C, strain GIM3, stronger effect = lower value",1.03
same,normalized growth,"locus YNL298W, strain CLA4 (second series), stronger effect = lower value",1.06
same,normalized growth,"locus YNL322C, strain KRE1, stronger effect = lower value",1.02
same,normalized growth,"locus YNR030W, strain Alg12, stronger effect = lower value",1.02
same,normalized growth,"locus YPL055C, strain LGE1, stronger effect = lower value",1.08
same,normalized growth,"locus YPL241C, strain CIN2, stronger effect = lower value",1.01
same,normalized growth,"locus YPR135W, strain CTF4, stronger effect = lower value",1.17
